# High-throughput results (PubChem)
# Lassa entry inh = Lassa virus entry inhibition; Lassa virus pseudotype entry inhibition, cell reporter; Potency, µM (titrated, usually from 37.9 µM), without a hit: top-dose activity change, negative = inhibition, hits mostly inhibitors; 300,000 tested, 1.2% active; AID 540256; calls by dose curve; tested in HEK293 cells; also: potency is read from the fitted curve at half-maximal effect; nearly all actives have a fitted effect of over 50% in size
# FMDV inh = foot and mouth disease virus antiviral activity | FMDV antiviral cell-based qHTS | Potency, µM (series often up to 57.9 µM), without a hit: top-dose activity change, negative = inhibition, actives largely listed as inhibitors | 410,000 tested, 1.2% active | AID 1159524; calls by dose curve; tested in HEK293T cells; also: read-out not given here; potency is read from the fitted curve at half-maximal effect; nearly all actives have a fitted effect of over 45% in size
# HCMV inh = blocks human cytomegalovirus replication. activity change, negative = inhibition, % at 57.5 µM. 410,000 tested, 4.5% active. AID 1259415. HFF cells, HCMV-luciferase reporter, 72 h; active compounds read low; in the data active = activity change below about -60%; inconclusive = no clear call, values can overlap the other calls; inactive = above about -39%
#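 Two compound doses tested in HFFs infected with HCMV-luciferase, MOI 1 PFU/cell, 72 h at 37C. Lysate luminescence read with OneGlo; data normalized against buffer-only and 10uM Salinomycin inhibitor controls.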
# HCV inh = blocks hepatitis C virus. Huh7.5.1 HCVcc-Cre infection, luciferase reporter, 44 h. Potency, µM (titrated, usually from 41.8 µM), inactives show top-dose activity change, negative = inhibition, most hits filed as inhibitors. 340,000 tested, 3.4% active. AID 651820; active = well fitted inhibition curve with a large enough effect; inconclusive = small, poorly fitted or top-dose-only effect, or another doubt; inactive = no such curve, though single readings can be large or run the other way; also: potency is read from the fitted curve at half-maximal effect
#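 Cells seeded at 1,000/well and cultured 4 h, then compounds added followed by HCVcc-Cre virus (~0.5 moi). After 44 h further culture, luciferase substrate was added, plates held 15 min at room temperature, and luminescence read for 15 sec.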
# Marburg entry inh = Marburg virus entry inhibition | Potency, µM (titrated, usually from 37.8 µM), for inactives: at the highest dose activity change, negative = inhibition, usual class: inhibitors | 300,000 tested, 1.8% active | Marburg virus pseudotyped entry inhibition, cell reporter; calls by dose curve; tested in HEK293 cells; also: potency is read from the fitted curve at half-maximal effect
# The depositor's hits bear a star; ? = inconclusive; / = no result given; [ ] = dose if it differs, or a comment. This is a sample that favours compounds with a hit; in the whole collection about 7.9% have one here. % is scaled to controls: 0 for no effect and ±100 for the full control effect.
SMILES,Lassa entry inh,FMDV inh,HCMV inh,HCV inh,Marburg entry inh
COc1ccc(N2CCN(C(=O)CSc3nnnn3-c3ccc4c(c3)OCCO4)CC2)cc1,2.91µM*,/,?,7.94µM*,-5.7%
Cc1ccc(-c2n[nH]c(=S)n2/N=C/c2ccc(C)s2)cc1,1.26µM*,-6.0%,13.8,0.1%,-10.1%
O=C1[C@@H]2C=CC=CC2=NC(=S)N1CCN1CCC(=C(c2ccc(F)cc2)c2ccc(F)cc2)CC1,/,/,/,/,12.9%
O=C1[C@H]2[C@H]3[C@H](O)[C@H](O)C/C(=N\OCc4ccccc4)[C@H]3CC[C@H]2C(=O)N1C1CCCCC1,/,/,/,/,-25.4%[14.2 µM]
Cc1oc(-c2ccc(C(=O)NCc3ccccc3)cc2)nc1CN1CCc2ccccc21,1.5%[46.1 µM],?,-7.0,/,/
C=CCn1c(SCc2ccc(C#N)cc2)nnc1-c1ccccc1,6.5%,-21.9%,-29.3,12.9%,-7.6%
O=C(Nc1cccc(Cl)c1)c1ccc(OC(=S)N2CCOCC2)cc1,0.2%,8.7%,?,12.6µM*,-21.5%[46.1 µM]
COc1ccccc1NS(=O)(=O)c1cc(NC(=O)CCC2CCCC2)ccc1N1CCOCC1,/,26.5%,-103.7*,10.2%,/
COc1ccc(-c2noc(CCC(=O)NCC3CCCO3)n2)cc1 (stereo not given),11.5%,-13.6%,52.1,-24.1%,-23.7%
C[C@H]1CC[C@H]2C(=O)O[C@H](CO)CN2[C@H]1c1ccc(Br)cc1,?,/,/,/,-20.5%[14.2 µM]
Nc1c2c(nc3ccccc13)N(C1CCCCC1)CC2,-23.6%,-5.3%,-19.8,0.316µM*,10µM*
CC1CCc2onc(C(=O)N3CCN(c4ccc(Cl)cc4)CC3)c2C1 (stereo not given),-26.3%[46.1 µM],-25.2%,-74.1*,/,/
CCOc1ccccc1NC(=O)n1ncc2cc(Cl)ccc21,0.1%[46.1 µM],21.9%,35.7,/,-5.1%[46.1 µM]
O=C(c1cnccn1)N(CCO)C(c1ccc(-c2ccccc2)cc1)c1nc2ccccc2[nH]1 (stereo not given),/,/,56.7,/,/
CN(Cc1ccc(Cl)c(Cl)c1)C(c1cc2ccccc2o1)c1nnnn1C(C)(C)C (stereo not given),/,22.4µM*,-77.5*,/,/
CN(c1ccccc1)S(=O)(=O)c1cccc(NC(=O)CSc2nnc(N)s2)c1,?,?,-16.4,?,18.4µM*
O=C(CCNS(=O)(=O)c1ccc2c(c1)CCN2C(=O)C1CC1)N1CCN(c2cccc(C(F)(F)F)c2)CC1,-21.1%[46.1 µM],?,-60.0*,/,/
Cc1c(F)cccc1NS(=O)(=O)c1cccs1,10.6%[46.1 µM],6.0%,-2.9,/,/
COc1ccccc1-c1ccc(SCc2ccc([N+](=O)[O-])cc2)nn1,?,-14.0%,-68.1*,?,10µM*
CCOC(=O)C(C)N1C(=O)S/C(=C/c2cc(C)n(-c3ccncc3)c2C)C1=O (stereo not given),/,-9.3%,-12.2,10µM*,/
CN1Cc2c(N3CCOCC3)nc3sc(C(=O)c4ccc(Br)cc4)c(N)c3c2CC1(C)C,?,-1.2%,-94.7*,-85.7%,?
COc1cccc(/C=N/N2CCN(c3ccc(Cl)cc3)CC2)c1OC,/,?,-69.2*,?,/
CCN1C(=O)NC(CCc2ccccc2)C(C(=O)OC)=C1C (stereo not given),/,/,/,/,16.7%[14.2 µM]
Cc1ccn2cc(CNC(=O)c3cccc(C(F)(F)F)c3)nc2c1,-4.7%[46.1 µM],5.9%,-9.5,/,2.2%[46.1 µM]
Cc1nc2nc(CNC(=O)OC(C)(C)C)nn2c(C)c1CCC(=O)NCc1ccc(F)cc1,7.9%[46.1 µM],1.6%,-9.1,/,?
SMILES,Lassa entry inh,FMDV inh,HCMV inh,HCV inh,Marburg entry inh
O=C(NCc1cccc(Cl)c1)c1oc(=O)c2ccccc2c1-c1ccccc1,-16.4%[46.1 µM],-11.8%,-68.7*,/,-12.7%[46.1 µM]
CCOc1ccccc1N(C)C(=O)Cn1nc(Cc2cccnc2)c2ccccc2c1=O,4.0%[46.1 µM],-2.0%,-72.0*,/,4.7%[46.1 µM]
Cc1cccc(NS(=O)(=O)c2ccc3c(c2)CCN3C(=O)CCC(=O)O)c1,20.0%[46.1 µM],24.1%,-4.0,19.2%,4.2%[46.1 µM]
CCN(C(=O)COC(=O)c1c(-c2ccccc2)noc1C)C1CCS(=O)(=O)C1 (stereo not given),-2.4%,6.7%,4.7,-4.0%,2.3%
COc1ccc(NC(=O)C2CCN(C(=O)c3sc4nc[nH]c(=O)c4c3C)CC2)c(OC)c1,-11.2%[46.1 µM],-15.9%,36.0,/,/
C(=N\Nc1nc(N2CCOCC2)nc(N2CCOCC2)n1)/c1ccncc1,-2.8%,-7.7%,8.3,2.4%,?
CCC(C(=O)Nc1ccc(N2CCOCC2)c(S(=O)(=O)Nc2ccccc2OC)c1)c1ccccc1 (stereo not given),?,57.4%,-81.2*,?,?
Cc1[nH]c2ccccc2c1C1(O)C(=O)N(Cc2ccc(Cl)cc2)c2ccccc21 (stereo not given),?,-23.7%,-98.5*,/,10.0%[46.1 µM]
